Sampled rows, rich in hits. Any-hit rate of the full collection: about 2.9%.
Glyco luc inh – blocks N-linked glycosylation in D54 reporter cells; D54 ERlucT glycosylation luciferase reporter, 24 h; percent of 100 nM tunicamycin response; reporter increase, % at 12.5 µM; 0.23% of 360,000 active;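 active = mean luciferase reporter signal, scaled so untreated is 0 and the glycosylation-blocking control 100, at or above a set limit in every replicate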;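 also: luciferase carries N-glycosylation sites so blocking glycosylation raises the light; 0% = median of neutral control wells and 100% = median of 100 nM tunicamycin wells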
MITF TRPM1 HTS – activators of MITF-driven TRPM1 promoter activity in SK-MEL-5 cells. SK-MEL-5 TRPM1-promoter luciferase, 24 h; % of positive control, neutral wells = 0. activation, % at 12.5 µM. 0.75% of 300,000 active;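 active = mean activation of at least 80% with every replicate also reaching 80%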;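 also: 0% = neutral control wells and 100% = parthenolide positive control wells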
Vif inh – HIV Vif inhibition; inhibition, % at 7.49 µM; HEK293T cells, Vif self-association by quenched fluorescence, imaging, 24 h; 0.35% of 340,000 active; in the data active = inhibition above about 50%, passing the limit was not always enough
PvdQ acylase – P. aeruginosa PvdQ acylase inhibition; purified PvdQ acylase, fluorescence plate reader; 0.063% of 340,000 active; inhibition, % at 10 µM; in the data active = inhibition above about 30%, passing the limit was not always enough;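 also: 0% = vehicle neutral wells and 100% = reference inhibitor wells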
esBAF inh – inhibitors of esBAF chromatin remodeling in mouse ES cells. Bmi1-luciferase knock-in reporter, 24 h; 100% = twice the neutral-well signal. reporter increase, % at 12.5 µM. 2% of 350,000 active. AID 602393; in the data active = activation above about 40%;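 also: 0% = median of the plate's neutral control wells and 100% = double that signal; a rise in the Bmi1 reporter signal indicates esBAF inhibition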
Wnt bcat act – activates Wnt/beta-catenin signaling in a reporter cell assay; activator, plate reader; activation, % at 9.35 µM; 1.2% of 300,000 active; AID 743398; in the data active = activation above about 30%, passing the limit was not always enough;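 also: 0% = neutral control wells and 100% = positive control wells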
Active calls of the source: *; ? = inconclusive; nt = no result given; ! = not confirmed by another sample.

SMILES | Glyco luc inh | MITF TRPM1 HTS | Vif inh | PvdQ acylase | esBAF inh | Wnt bcat act
O=C(C1CC1)N1CC[C@@H]2[C@H]1c1cc(C#Cc3ccccc3F)ccc1N[C@@H]2CO | nt | nt | nt | nt | 5.6 | nt
CN1C(=O)c2cc(NC(=O)Cc3ccccc3)ccc2OC[C@@H]2O[C@H](CC(=O)NC3CCC3)CC[C@H]21 | nt | nt | nt | nt | -0.6 | nt
O=C(c1ccccc1)N1C[C@@H]2[C@H](c3ccccc31)[C@H](CO)N2C(=O)c1ccccn1 | nt | nt | nt | nt | 2.3 | nt
COCC(=O)N(C)C[C@@H]1Oc2ncc(C#CC(C)(C)O)cc2C(=O)N([C@H](C)CO)C[C@@H]1C | nt | nt | nt | nt | -6.7 | nt
Cc1ccc(Cl)c(N/C=C/C(=O)c2ccccc2)c1 | -9.0 | nt | -5.6 | -14.6 | 9.2 | 10.8
Cc1ccc(NC(=O)c2nnn(CC(=O)Nc3ccc4c(c3)OCO4)c2N)cc1C | 0.5 | 5.9 | 6.7 | -12.1 | 18.5 | 2.1
NC(=O)C1CCN(c2nc(-c3ccc(F)cc3)cs2)CC1 | -0.4 | 7.4 | -3.2 | -8.3 | -2.1 | 2.2
Cn1c(N)c(S(=O)(=O)N2CCCC2)c(=O)n(C)c1=O | 2.6 | 0.7 | 2.9 | 11.9 | 7.5 | 30.3*
C=C(C)C1CC=C(C)/C(=N/NC(=O)c2cccs2)C1 (stereo unspecified) | -1.1 | 98.1* | 0.3 | -6.7 | 42.5* | 26.8
O=C(NCc1ccccc1)c1cc(-c2ccco2)on1 | 4.2 | 49.6 | -1.8 | -11.6 | 42.4* | 8.9
Cn1c(CN2CCCC2)nc2cc(NC(=O)c3ccc(Cl)cc3)ccc21 | -3.3 | 25.8 | 21.2 | -5.2 | 52.5* | 1.9
C[C@H](CO)N1C[C@H](C)[C@H](CN(C)S(=O)(=O)c2ccc(Cl)cc2)OCCCC[C@H](C)Oc2ccc(NS(=O)(=O)c3ccccc3)cc2C1=O | nt | nt | nt | nt | 0.6 | nt
CC(C)CC(=NNC(=O)c1ccncc1)c1cc(Cl)ccc1O | -11.1 | -53.7 | 55.1* | 0.4 | -31.8 | -0.2
COc1ccc(/C=C/c2cc(O)cc(O[C@@H]3O[C@H](CO)[C@@H](O)[C@H](O)[C@H]3O)c2)cc1O | -1.7 | nt | -8.8 | nt | -24.5 | 72.3*
CC1=CCC(COC(=O)Nc2ccccc2)CC1 (stereo unspecified) | -2.4 | 125.5* | -1.7 | -15.3 | 84.1* | -2.2
CC(=O)N1CCN(C(=O)c2cc3ccccc3o2)CC1 | 1.7 | 4.2 | 23.8 | -4.2 | 2.2 | -1.5
C=C(C)C1CC=C(C)C(=NNC(=O)c2ccncc2)C1 (stereo unspecified) | 5.3 | -3.9 | 10.1 | -9.4 | 0.8 | -0.9
Nc1nc2ccccc2cc1-c1cccs1 | 1.9 | 90.2* | 4.9 | -6.9 | ? | 20.1
O=C(C[C@H]1C[C@H]2c3cc(NC(=O)NC4CCCC4)ccc3O[C@H]2[C@H](CO)O1)NCc1ccc(-c2ccccc2)cc1 | nt | nt | nt | nt | 6.0 | nt
COc1ccc(CNC(=O)c2ccc[nH]2)cc1 | -0.6 | 2.6 | 59.6* | -5.3 | -0.5 | -0.3
Cc1ccc(OCc2cc(C(=O)N(CCO)Cc3cccs3)no2)cc1C | -0.8 | 86.1* | 5.9 | -2.3 | 83.5* | 26.9
O=C(C[C@H]1C[C@@H]2c3cc(NC(=O)C4CCC4)ccc3O[C@@H]2[C@@H](CO)O1)NCCc1ccccc1 | nt | nt | nt | nt | 7.5 | nt
CN1CCN(CC(=O)NC2CCCCC2)CC1 | -1.1 | 0.8 | 92.5* | -7.2 | 4.1 | nt
CC(C)(C)c1ccc(NC(=O)c2ccc(=O)[nH]n2)cc1 | -9.2 | 97.4* | -2.6 | 9.2 | 14.4 | 32.7*
COCCn1c(C)cc(C(=O)CSc2nc3ccccc3c(=O)n2Cc2ccco2)c1C | -10.7 | 43.0 | -18.3 | 1.8 | 96.6* | 55.3*
COc1cccc(S(=O)(=O)N2CC[C@@H]3[C@H](CO)Nc4ccc(C#Cc5ccccc5)cc4[C@@H]32)c1 | nt | nt | nt | nt | -6.4 | nt
CC(C)NC(=O)Nc1cccc2c1O[C@H](CN(C)C(=O)Nc1ccc(F)cc1)[C@H](C)CN([C@H](C)CO)C2=O | nt | nt | nt | nt | -5.0 | nt
Cc1ccc2c(c1)COc1c3ccc(C(=O)NC(C)C)cc3nn1-2 | -2.1 | 89.4* | nt | -6.5 | 84.0* | 46.3*

Source: PubChem BioAssay
